Pf growth 96h: P. falciparum growth inhibition at 96 hours; AID 504834; P. falciparum luciferase reporter growth, 96 h; Potency, µM (top dose mostly 28.7 µM), for inactives: top-dose activity change, negative = inhibition, actives largely listed as inhibitors; 6.9% of 320,000 active; further: on the % scale 0 is the no-effect control and ±100 the full control effect
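Infected RBCs, 2% Hct / 0.05% parasitemia final; luciferase-reporter P. falciparum; cpd 96 h, 37 C, 5% CO2; luciferase detection reagent; luminescence.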
SARS PLP yeast: inhibitors of SARS-CoV papain-like protease in yeast. Potency, µM (top dose mostly 32.9 µM), for inactives: top-dose activity, positive = growth rescue, actives largely listed as activators. AID 485353. S. cerevisiae expressing SARS-CoV PLpro, growth rescue. 0.19% of 330,000 active; calls by dose curve; further: 0% is about no effect; nearly all actives have a fitted effect of over 55% in size
NS1 function inh: blocks influenza NS1 protein function | Potency, µM (titrated, usually from 46.1 µM), for the others: top-dose activity, positive = more growth | 0.4% of 270,000 active; calls by dose curve; further: actives are rising curves; nearly all actives have a fitted effect of over 50% in size
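In this qHTS, NS1 from influenza A is expressed in budding yeast, where it slows growth. Cells are switched from glucose to 2% galactose medium (pH 6.0, -URA), treated with compound, and growth recovery is read at OD600.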
HCV inhibitor: HCV inhibition | AID 651820 | Huh7.5.1 HCVcc-Cre infection, luciferase reporter, 44 h | 3.4% of 340,000 active | Potency, µM (series often up to 41.8 µM), for inactives: at the top dose activity change, negative = inhibition, actives largely listed as inhibitors; further: on the % scale 0 is the no-effect control and ±100 the full control effect
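Antiviral activity was scored by luciferase reporter output from cells infected with HCVcc-Cre (~0.5 moi) in presence of compound, 44 h infection period, cells seeded 1,000/well 4 h prior.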
Pf growth 48h: inhibits P. falciparum growth in the first generation, 48 h | 5.9% of 310,000 active | Potency, µM (highest dose often 28.7 µM), for the others: top-dose activity change, negative = inhibition, usual class: inhibitors | P. falciparum luciferase growth in erythrocytes, 48 h | AID 504832; further: on the % scale 0 is the no-effect control and ±100 the full control effect
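A one-generation exposure of luciferase-tagged malaria parasites in RPMI 1640/Albumax erythrocyte culture, 37 C and 5% CO2. Inhibition is inferred from decreased luminescence after adding detection reagent.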
AMA1 RON2 block: AMA1-RON2 (P. falciparum) interaction inhibition | 0.2% of 360,000 active | Potency, µM (series often up to 58.2 µM), for the others: at the top dose activity change, negative = inhibition, usual class: inhibitors | AlphaScreen AMA1-biotinylated RON2 peptide binding;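 further: 0% = vehicle wells and -100% = peptide control; nearly all actives have a fitted effect of over 45% in size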
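AMA1 (3D7) with his tag at 25 nM final met compounds first, then biotinylated RON2 peptide at 25 nM; detection used donor plus acceptor beads, 10 µg/mL apiece, read by AlphaScreen after 30 min at room temperature.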
Numbers without * were called inactive; ? = inconclusive; nt = no result given; [ ] = remark or other dose. Shown are actives, neighbours in structure and some others; about 12% of the full set was active somewhere. Unless noted, the call rests on the fitted dose curve; in most records, active means well fitted curve in the direction sought with a large enough effect; inconclusive means small, poorly fitted or top-dose-only effect, or another doubt; inactive means no such curve, though single readings can be large; an effect the other way counts as inactive or inconclusive. Potency means the concentration at half of the fitted maximal effect.

SMILES	Pf growth 96h	SARS PLP yeast	NS1 function inh	HCV inhibitor	Pf growth 48h	AMA1 RON2 block
Nc1ncnc(Nc2ccccc2Cl)n1	11%	1%	-2%	-3%	116%	0%
CC(=O)Cn1c(CN2CCCCC2)nc2ccccc2c1=O	12%	1%	nt	1%	10µM*	5%
CC(C)CNC(=O)c1ccccc1Oc1ccccc1	15µM*	5%	5%	-1%	nt	2%
Cc1ccc2[nH]c(=O)c(C(c3nnnn3CC3CCCO3)N3CCCc4ccccc43)cc2c1 (centres undefined)	20%	0%	?	11%	13µM*	-5%
COc1ccc(CCNC(=O)COC(=O)c2cc(=O)[nH]c3ccccc23)cc1	nt	-7%	nt	20%	nt	-5%
CCCCc1nc2c(C)c(N)cnc2n1Cc1cccc([N+](=O)[O-])c1	?	1%	1%	-15%	-20%	1%
Cc1cc(C(=O)OCn2nnc3ccccc3c2=O)c(C)n1-c1ccccc1	1.9µM*	-1%	?	?	?	-9%
CCc1ccc(NC(=O)N2CCN(C(=O)C3CCCO3)CC2)cc1 (centres undefined)	15%	2%	-9%	24%	62%	9%
Cc1cccc(Nc2nnc(SCC3CCCCO3)s2)c1C (centres undefined)	12µM*	-14%	-39%	8%	?	-15%
CC(C)C(=O)Nc1ccc2nn(-c3ccccc3)nc2c1	51%[5.75 µM]	-2%	-10%	?	60%	0%
O=C(Nc1ccc(F)cc1)c1sccc1SCc1cccc(C(F)(F)F)c1	?	-8%	-17%	7%	9.3µM*	94%
c1ccc2c(c1)CCN(c1nc(CN3CCOCC3)nc3sc4c(c13)CCCC4)C2	?	-1%	-61%	?	15µM*	-10%
O=C(O)Cn1nc(C(F)(F)F)c2c1CCCC2	43%	0%	nt	1%	28%	1%
CCc1cc2c(=O)c(-c3ccc4c(c3)OCO4)coc2c(CN(C)C)c1O	13µM*	2%	-1%	-18%	9.3µM*	7%
CCN(c1ccccc1)S(=O)(=O)c1ccc(OC)c(NC(=O)c2c(C)noc2C)c1	18%	-5%	nt	?	23%	-5%
CC(C)CN(C(=O)COC(=O)c1ccccc1SCC(=O)N1CCCC1)C1CCS(=O)(=O)C1 (centres undefined)	nt	nt	nt	16%	nt	10µM*
COc1ccc(CN2CCN(Cc3ccc(C)cc3)CC2)c(OC)c1	137%	0%	2%	?	-21%[0.00184 µM]	-27%
COc1ccc(/C(C)=N/NC(=O)c2ccc(NS(=O)(=O)c3cccs3)cc2)cc1	0%	0%	7%	-7%	3%	20%
COc1ccccc1CCc1nnc(CCC(=O)NC(C)Cc2cccs2)o1 (centres undefined)	-6%	1%	-5%	3%	-3%	4%
COC(=O)CCCCCCCCCC[N+]1(C)CCCCC1	52%	-19%	26%	14%	3.7µM*	10%[11.6 µM]
Cc1cc(-c2ccc(C(C)C)c(S(=O)(=O)Nc3cc(C)on3)c2)on1	13µM*	5%	-5%	8%	17%	0%
NS(=O)(=O)c1cc2c(cc1Cl)N[C@@H](CC1CCCC1)NS2(=O)=O	5%[12.8 µM]	nt	nt	nt	3%[12.8 µM]	nt
O=C(COC(=O)c1ccc([N+](=O)[O-])cc1Cl)Nc1cccnc1Cl	34%	0%	nt	-4%	8%	-1%
O=C(CSc1nc2ccsc2c(=O)n1Cc1ccc(C(=O)O)cc1)NCC1CCCO1 (centres undefined)	?	7%	7%	3%	-9%	-26%
C=CCc1cc(/C=N/n2cnnc2)cc(OCC)c1O	8.3µM*	2%	-9%	?	?	12%
SMILES	Pf growth 96h	SARS PLP yeast	NS1 function inh	HCV inhibitor	Pf growth 48h	AMA1 RON2 block
O=C(Cc1ccccc1)NCC(=O)Nc1ccccc1Br	33%	1%	6%	16%	14%	-2%
CCCc1nc2oc3c(NCCOCCO)ncnc3c2c2c1COC(C)(C)C2	3.7µM*	6%	2%	-13%	-1%	-5%
COc1ccc(CN2CCN(Cc3ccc(C(F)(F)F)cc3)CC2)c(OC)c1	-14%	-3%	-3%	?	-18%[0.00184 µM]	25µM*
COc1ccc(C(=O)OCC(=O)N2CCN(S(=O)(=O)c3ccc(C)cc3)CC2)cc1[N+](=O)[O-]	nt	nt	nt	6%	nt	6%
CC1CC(C)(C)CC2(C1)NC(=O)N(CC(=O)N1CCN(S(=O)(=O)c3cccc(F)c3)CC1)C2=O (centres undefined)	nt	1%	nt	-6%	nt	29%
COc1ccc(Oc2cccc(Cl)c2CNC(=O)CCCC(=O)O)cc1	5%	2%	-2%	13%	106%	17%
O=C(CN1C(=O)NC2(CCCCCC2)C1=O)NCc1ccccc1	nt	3%	nt	13%	nt	-4%
CN(C)c1ccc(N=Nc2cccc(F)c2)cc1	142%	-3%	-3%	0%	189%	8.9µM*
COc1ccc(C(=O)C2CCCN(S(=O)(=O)c3ccc(C(C)=O)cc3)C2)c(C)c1 (centres undefined)	0%	-2%	-3%	10µM*	5%	-4%
Cc1ccc(C(=O)COC(=O)c2cc(=O)[nH]c3ccccc23)cc1C	-5%	-1%	4%	-6%	34%	14%
COc1ccc(NC(=O)N2CCCC(c3ccccc3)C2)cc1 (centres undefined)	2.1µM*	-3%	-6%	-6%	-29%	-10%
